# TbPYK inhibitor: T. brucei pyruvate kinase inhibition; Q57TT1; Potency, µM (series often up to 76.8 µM), for the others: at the top dose activity, negative = inhibition, most hits filed as inhibitors; TbPYK enzyme, Kinase-Glo Plus ATP luminescence, 45 min; 410,000 compounds, 0.12% hits; note: potency is the fitted concentration of half-maximal effect; % is set by controls: 0 for no effect and ±100 for the full control effect; nearly all actives have a fitted effect of over 50% in size
#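 In this concentration-response screen, enzyme-free wells defined baseline while DMSO plates tracked drift. Each reaction combined TbPYK, substrate, compound and 130 uM ADP for 45 min at room temperature. Kinase-Glo Plus luminescence gave the signal.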
# Shiga inhibitor: blocks Shiga toxin action in Vero cells | Vero cells, Shiga toxin protein synthesis inhibition reporter | 290,000 compounds, 9.2% hits | AID 2315 | inhibition, % at 38.7 µM; in the data active = inhibition mostly above about 28%, no sharp cut-off; inactive = mostly below about 43%; note: 0% is about no effect
# FBPA Giardia inh: blocks Giardia fructose-bisphosphate aldolase activity; 290,000 compounds, 0.71% hits; AID 2451; purified Giardia FBPA; Potency, µM (top dose mostly 59.6 µM), for the others: top-dose activity, negative = inhibition, most hits filed as inhibitors; note: potency is the fitted concentration of half-maximal effect; % is set by controls: 0 for no effect and ±100 for the full control effect; nearly all actives have a fitted effect of over 55% in size
#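 40 nM FBPA preincubated 10 min at RT with compound (up to 57.5 uM final), then substrate plus GAPDH/TPI/NAD/arsenate coupling and diaphorase/resazurin added. Fluorescence read after 20 min at RT, 525/598 nm.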
# Sm TGR block: inhibitors of Schistosoma mansoni thioredoxin glutathione reductase; Potency, µM (doses to about 114 µM), for the others: at the highest dose activity change, negative = inhibition, usual class: inhibitors; 360,000 compounds, 3% hits; Q962Y6; AID 485364; purified TGR, DTNB reduction, TNB absorbance 405 nm; note: potency is the fitted concentration of half-maximal effect; % is set by controls: 0 for no effect and ±100 for the full control effect; nearly all actives have a fitted effect of over 60% in size
#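 Kinetic colorimetric format: TGR-catalysed, NADPH-driven DTNB reduction monitored via TNB absorbance. Enzyme dispensed at 20 nM; compound exposure 15 min at room temperature before reaction start.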
# CHX counter: counter-screen hit for Shiga toxin inhibitors, cycloheximide; cell reporter, cycloheximide protein synthesis inhibition counterscreen; max response, %; AID 2314; 300,000 compounds, 12% hits; in the data active = max response mostly above about 13%, no sharp cut-off; inactive = mostly below about 14%; note: read at 38.3 µM for the half of the compounds with a filed dose; 0% is about no effect
# LmPK inh: LmPK (Leishmania mexicana) enzyme inhibition; Q27686; purified LmPK, Kinase-Glo ATP luminescence, 1 h; Potency, µM (titrated, usually from 57.5 µM), without a hit: top-dose activity change, negative = inhibition, most hits filed as inhibitors; 290,000 compounds, 0.37% hits; AID 1721; note: potency is the fitted concentration of half-maximal effect; % is set by controls: 0 for no effect and ±100 for the full control effect
# Target sequence (Q27686 whole entry, looked up): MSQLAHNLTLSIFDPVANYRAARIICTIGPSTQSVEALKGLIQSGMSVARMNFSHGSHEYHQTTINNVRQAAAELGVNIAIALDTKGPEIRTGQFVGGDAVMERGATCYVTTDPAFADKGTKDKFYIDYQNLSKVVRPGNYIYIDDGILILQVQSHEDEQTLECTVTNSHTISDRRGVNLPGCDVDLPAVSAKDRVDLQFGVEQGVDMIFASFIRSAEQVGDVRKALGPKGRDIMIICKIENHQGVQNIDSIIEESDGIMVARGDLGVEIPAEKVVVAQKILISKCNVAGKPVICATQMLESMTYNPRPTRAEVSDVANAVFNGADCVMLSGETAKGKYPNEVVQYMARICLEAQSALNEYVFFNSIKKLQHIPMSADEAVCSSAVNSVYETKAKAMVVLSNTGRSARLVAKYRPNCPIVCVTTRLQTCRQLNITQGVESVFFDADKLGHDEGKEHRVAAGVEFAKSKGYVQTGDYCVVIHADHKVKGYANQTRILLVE
#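 ATP generated from ADP (0.1 mM) and PEP (0.5 mM) by 0.1 nM LmPK over 1 h at room temperature (pH 7.2 imidazole buffer) was detected by coupled luciferase luminescence. Values were normalized to uninhibited and no-enzyme wells.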
# Starred values were filed as active, the others as inactive; i = inactive; ? = inconclusive; . = not tested or not shown; + = active, no number; [ ] = remark or other dose. Many of the other results were omitted from the sample, so hits are more common in it than they were. Unless noted, calls come from the whole dose curve; as a rule, active = well fitted curve in the direction sought with a large enough effect; inconclusive = small, poorly fitted or top-dose-only effect, or another doubt; inactive = no such curve, though single readings can be large; an effect the other way counts as inactive or inconclusive.
SMILES,TbPYK inhibitor,Shiga inhibitor,FBPA Giardia inh,Sm TGR block,CHX counter,LmPK inh
COc1ccc(C(=O)Oc2cc(C)c(CN3CCOCC3)cc2C)cc1OC,-0.6%,-7.3,3.6%,39.8µM*,1.0,13.6%
CCOC(=O)c1sc(-c2ccccc2)nc1C,3.2%,30.0,1.1%,-4.6%,34.1*,-5.3%
Cc1ccc(C2=Nc3ccccc3N(CC(=O)NCc3ccccc3Cl)C(=O)C2)cc1C,-1.2%,.,.,1.9%,.,.
Cc1ccc(S(=O)(=O)N2CCN(CN3C(=O)CC4(CCCC4)C3=O)CC2)cc1,-6.1%,.,.,-0.9%,.,.
CCCn1c2ccccc2c2cnn(CC(=O)N3CCN(C4CCCCC4)CC3)c(=O)c21,-0.3%,14.4,19.8%,-7.7%,0.4,-1.3%
CCCN(C(=O)COC(=O)CSc1ccc([N+](=O)[O-])cc1)C1CCS(=O)(=O)C1 (stereo not drawn),-24.8%,.,.,-5.5%,.,.
C/C(=N/NC(=O)c1ccco1)c1ccc(NC(=O)c2ccc(Br)o2)cc1,-4.7%,95.8*,.,-2.1%,61.6*,-4.1%
CC(C)c1nc2n(n1)C1(CCCCC1)[C@@H]1CCCC[C@@H]1N2,4.6%,.,.,7.0%,.,.
O=C(Cn1nc(-c2ccccc2)c2cnc3ccc(F)cc3c21)NC1CCCC1,2.0%,.,.,3.8%,.,.
COc1ccc(C2=N[C@H](c3ccccc3)CO2)cc1,.,+,0.0%[89.2 µM],.,37.4,.
Cc1oc(-c2ccccc2Cl)nc1CS(=O)(=O)CC(=O)NCc1ccc(F)cc1,-2.1%,.,.,44.7µM*,.,.
CN(C)C(CNC(=O)CCNS(=O)(=O)c1ccccc1C(F)(F)F)c1ccccc1 (stereo not drawn),2.1%,.,.,-1.2%,.,.
CNc1nn(-c2cccc(Cl)c2)nc1N,-0.4%,89.5*,-7.1%,2.1%,46.9*,-8.4%
CC(=O)Nc1ccc(OCCOCCOc2ccc(NC(C)=O)cc2)cc1,-8.5%,.,.,.,.,.
COC(=O)c1ccc(/C=C/C(=O)OCC(=O)Nc2cc(C)on2)cc1,1.4%,.,.,.,.,.
O=C(Cc1ccccc1[N+](=O)[O-])NCc1ccccc1Cl,1.4%,95.4*,.,7.4%,54.5*,-1.8%
O=C(CNC(=O)c1ccco1)Nc1ccc(Br)cc1,5.2%,60.6*,-12.8%,0.0%,44.9*,0.8%
O=C(NCc1ccccc1F)C(=O)NCC(c1ccco1)S(=O)(=O)c1ccccc1 (stereo not drawn),-1.5%,.,.,-21.0%,.,.
C/C(=N/NC(=O)c1ccc(C)s1)c1cccc(NC(=O)c2ccoc2C)c1,-5.0%,36.6,.,?,32.3*,-12.0%
Cc1ccc(NC(=S)N/N=C/c2ccc([N+](=O)[O-])s2)cc1,-1.2%,+,6.1%,?,46.9*,-1.7%
Cc1ccc(NC(=O)/C(=C/c2ccco2)c2ccccc2)c(C)c1,-0.3%,-11.5,-3.4%,-18.2%,-1.9,-3.5%
CCOc1ccc(NC(=O)c2ccc(OC)cc2)cc1,2.4%,61.0*,0.5%,2.7%,43.2*,0.1%
Cc1cc(C(=O)Nc2ccccn2)cs1,-16.5%,48.1*,0.0%,-2.8%,37.4*,14.1µM*
COc1ccc(C2C(C(=O)c3ccc(C)o3)=C(O)C(=O)N2Cc2cccnc2)cc1OC (stereo not drawn),-3.3%,2.7,-0.8%,0.8%,-1.6,9.1%
Fc1ccccc1N1CCN(c2nc3ccccc3n3nnnc23)CC1,-7.9%,23.1,13.6%,4.4%,14.3*,6.5%
SMILES,TbPYK inhibitor,Shiga inhibitor,FBPA Giardia inh,Sm TGR block,CHX counter,LmPK inh
S=c1[nH]nc([C@@H]2C[C@H]2c2ccccc2)n1-c1ccccc1,3.98µM*,-6.5,5.7%,-9.0%,-2.9,?
CCc1[nH]c(=S)c(C#N)c2c1CCCC2,15.8µM*,-13.2,-0.3%,-19.5%,-5.1,17.4%
COc1ccccc1NC(=O)CSc1nnc(-c2ccccc2)o1,-3.2%,58.9,-10.1%,-0.6%,17.6,14.9%
Cc1ccc(-n2ncc3c(N4CCCC4)ncnc32)c(C)c1,.,23.9,-24.1%,10.3%,1.8,5.4%
COc1ccc(-c2ccc(SC)nn2)cc1,?,-5.3,-9.9%,6.9%,-3.3,14.1µM*
CC(C)(C)c1csc(NC(=O)c2cccnc2Cl)n1,0.1%,.,.,.,.,.
COc1cccc(-c2csc(N3CCN(S(=O)(=O)c4ccc(F)cc4)CC3)n2)c1,-4.1%,37.9,-0.6%,5.3%,-2.9,2.1%
CNC(=O)c1sc2nc(-c3ccc(OC)cc3)cn2c1C,6.1%,146.4*,?,1.3%,86.4*,5.2%
CCOc1ccc(/C=C2\SC(=S)N(CC(=O)NCCCN3CCOCC3)C2=O)cc1,-6.9%,46.8*,.,6.8%,21.5*,-4.4%
CC(=O)c1cccc(S(=O)(=O)Nc2ccccc2N2CCOCC2)c1,2.5%,.,.,.,.,.
CC1CCN(c2ccc(C(=O)NCc3cccs3)cn2)CC1,7.7%,77.6,0.5%,20.4%,51.7*,2.2%
COc1cccc(NC(=O)CC(=O)c2ccc([N+](=O)[O-])cc2)c1,3.1%,70.6*,-7.6%,12.5%,50.5*,0.2%
O=C(CN1CCN(Cc2ccccc2Cl)CC1)N/N=C/C=C/c1ccco1,-0.8%,-5.1,-9.1%,20µM*,-1.6,4.1%
COc1cc(/C=C2/C(=N)N3C=CSC3=NC2=O)ccc1OCCOc1ccc(NC(C)=O)cc1,-0.2%,-13.1,4.8%,-2.1%,-4.0,-3.8%
O=[N+]([O-])c1cc2oc3c(c2c(C=NCc2ccncc2)c1O)CCCC3,?,-9.7,?,?,-2.7,14.1µM*
CCC(=O)c1ccc(-c2ccccc2)cc1,-15.8%,33.5,-2.9%,2.2%,29.2*,-5.7%
CCC(C)Sc1nnc(NC(=O)c2ccco2)s1 (stereo not drawn),-2.0%,.,.,.,.,.
O=C(Nc1ccc2c(c1)CCC2)c1cccc(OC(F)F)c1,-2.9%,.,.,.,.,.
COc1cccc(NC(=O)COc2ccc(Br)c(C)c2)c1,-3.5%,10.4,4.4%,-1.3%,11.6*,-5.9%
Cc1ccc(-c2nn(-c3ccccc3)cc2CNCc2ccccc2)cc1,-0.2%,-3.1,-7.5%,.,-3.6,1.4%
CCN(CC(=O)NCc1cccs1)C(=O)c1ccc(S(=O)(=O)Nc2cccc(C)c2C)cc1,1.7%,-0.7,13.1%,9.3%,-3.2,-6.4%
COc1ccc(C2=Nc3ccccc3NC(=O)C2N(Cc2ccccc2)C(=O)C2=NNC(=O)CC2)cc1 (stereo not drawn),-5.3%,.,.,.,.,.
Cc1ccccc1Cn1ccc(NC(=O)c2nc3ncccn3n2)n1,-0.6%,18.4,7.3%,11.6%,9.3*,-2.0%
CSc1nnc(N2C(=O)C(O)=C(C(=O)c3ccco3)C2c2ccc(F)cc2)s1 (stereo not drawn),1.8%,20.7,.,50.1µM*,28.2*,0.9%

# From PubChem BioAssay
